FXIa mix inh = factor XIa (human) inhibition, mixture screen; 0.19% of 62,000 active; purified FXIa, fluorogenic substrate, pooled mixtures; P03951; inhibition, % at 5 µM;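 further: each value is inhibition by a whole ten-compound pool holding the compound; 0% = enzyme with no mixture and 100% = wells lacking enzyme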
DAT uptake mod = modulates human dopamine transporter uptake under cocaine; B-score at 10 µM; 1.3% of 110,000 active; Q01959; LLC-PK1 hDAT cells, [14C]-dopamine uptake with cocaine IC80; actives deviate in either direction;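 active means Z score or B-score, a plate-position-corrected score, falls beyond the plate's 99.7% confidence bounds, in either direction; inactive means both scores lie inside the 99.7% bounds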;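 further: scored against the spread of the other compound wells on the same plate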
Target sequence (Q01959 whole entry, looked up): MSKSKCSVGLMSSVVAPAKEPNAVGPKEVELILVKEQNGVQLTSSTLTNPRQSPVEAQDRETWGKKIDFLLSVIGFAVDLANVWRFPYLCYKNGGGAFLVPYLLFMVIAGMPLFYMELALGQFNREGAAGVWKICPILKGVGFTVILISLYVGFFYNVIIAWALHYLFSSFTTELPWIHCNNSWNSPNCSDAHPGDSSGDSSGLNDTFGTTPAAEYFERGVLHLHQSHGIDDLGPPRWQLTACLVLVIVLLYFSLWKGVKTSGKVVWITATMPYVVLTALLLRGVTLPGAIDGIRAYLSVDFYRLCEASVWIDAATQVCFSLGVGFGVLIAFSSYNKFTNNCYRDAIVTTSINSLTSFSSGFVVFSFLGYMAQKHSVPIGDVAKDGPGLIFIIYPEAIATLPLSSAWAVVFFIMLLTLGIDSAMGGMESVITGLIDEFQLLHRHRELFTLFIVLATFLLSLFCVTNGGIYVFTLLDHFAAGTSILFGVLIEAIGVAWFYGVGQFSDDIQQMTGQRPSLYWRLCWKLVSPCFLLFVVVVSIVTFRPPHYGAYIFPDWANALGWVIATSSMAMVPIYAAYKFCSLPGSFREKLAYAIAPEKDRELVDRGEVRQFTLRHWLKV
D1 allo mod = allosterically modulates the human D1 dopamine receptor. P21728. HEK293 D1, CRE-luciferase, dopamine EC30 potentiation; actives deviate in either direction. B-score at 10 µM. 5.9% of 58,000 active;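 active means luminescence count or its row- and column-corrected plate score outside the 99.7% band of the plate's sample wells, on either side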
M1 antagonist = antagonists of rat M1 muscarinic receptor; P08482; CHO-M1 cells, Fluo-4 calcium, ACh EC80 antagonist mode; active compounds read low; B-score at 10 µM; 3.4% of 64,000 active;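 active means calcium fluorescence response, raw or row-and-column corrected B-score, differing from the plate sample mean either way at a set confidence level, mostly lower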
FXIIa mix inh = inhibitors of human coagulation factor XIIa, pooled mixtures; P00748; purified FXIIa, fluorogenic substrate; inhibition, % at 5 µM; 0.2% of 62,000 active; AID 684;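 further: 0% = enzyme without compound and 100% = no enzyme blank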
M1 ag = agonists of M1 muscarinic receptor; CHO-M1 cells, Fluo-4 calcium fluorescence, agonist mode; active compounds read high; B-score at 10 µM; 3% of 64,000 active; AID 626;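 active means fluorescence rise, raw or as B-score row- and column-corrected plate score, outside the 99.7% band of its plate's samples, either direction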
M1 antag conf = M1 muscarinic receptor (rat) antagonism, confirmed. shares compounds with M1 antagonist. 43% of 1,700 active. calcium response (max-min fluorescence) at 10 µM. CHO-M1 cells, Fluo-4 calcium, ACh EC80 antagonism; active compounds read low;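 active means calcium response below the same-plate mean of wells given acetylcholine alone at its 80%-effect dose, minus 3 SD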;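 further: raw fluorescence intensity difference in arbitrary instrument units and not normalized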
mGluR4 antag = acts on human mGluR4 in M1 antagonist selectivity test. fluorescence response (max-min) at 10 µM. shares compounds with M1 antagonist. CHO-mGluR4 calcium flux, Fluo-4 fluorescence, glutamate EC80; active compounds read low. 0.9% of 1,700 active;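 active means fluorescence response below the plate's average for near-maximal glutamate wells, less 3 SD of those wells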;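 further: raw unnormalized fluorescence span taken in the window right after glutamate addition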
* marks the source's active call; other numbers are inactive results. Hits are enriched below; roughly 7.4% of the tested compounds scored in any of these assays. Unless noted, no stated cut-off is given here; in the data, active means inhibition above about 20% (passing the limit was not always enough); inactive means the rest.

CCCCn1c(Cc2ccccc2)n[nH]c1=S was read as FXIa mix inh -5, DAT uptake mod -1.4, D1 allo mod -0.27, M1 antagonist -12*, FXIIa mix inh 11, M1 ag -0.46, M1 antag conf 53* and mGluR4 antag 263.
CCOC(=O)C1CCN(CCC(=O)Nc2ccccc2)CC1 was read as DAT uptake mod 0.14.
`COc1ccc(N(CC(=O)Nc2ccc3c(c2)OCCO3)S(=O)(=O)c2c(C)noc2C)cc1` gave FXIa mix inh -17, M1 antagonist 0.0062, FXIIa mix inh -2 and M1 ag 0.63.
For Cc1cc2nc(NC3=NCN(CCCN4CCOCC4)CN3)nc(C)c2cc1C the results were FXIa mix inh 5, D1 allo mod -0.71, M1 antagonist -14*, FXIIa mix inh 4, M1 ag 0.37, M1 antag conf 22* and mGluR4 antag 189.
For O=C(O)CNS(=O)(=O)c1ccc(Br)s1 the results were FXIa mix inh 2, DAT uptake mod 0.21, D1 allo mod -0.57, M1 antagonist 0.82, FXIIa mix inh 4 and M1 ag -0.087.
Nc1nc2ccccc2n1/N=C/c1ccc(Br)cc1 was read as FXIa mix inh 0, DAT uptake mod 0.031, D1 allo mod 0.023, M1 antagonist -6.7*, FXIIa mix inh 7, M1 ag -1, M1 antag conf 707 and mGluR4 antag 220.
Cc1ccc(C(C(=O)NC2CCCCC2)N2CCC3(CC2)OCCO3)cc1 (configuration not stated) was read as DAT uptake mod -1.4.
`CCCCn1c(=O)n(CC(O)c2ccccc2)c(=O)c2c1ncn2C1CCCC1` (configuration not stated) gave FXIa mix inh 5, DAT uptake mod 1.8, D1 allo mod 0.22, M1 antagonist -3.8*, FXIIa mix inh -3, M1 ag -0.17, M1 antag conf 450 and mGluR4 antag 199.
`C=CCC(CC=C)(C(=O)O)c1ccccc1` gave FXIa mix inh 0, DAT uptake mod 0.42, D1 allo mod -0.078, M1 antagonist -0.83, FXIIa mix inh -18 and M1 ag -0.069.
Screening Cc1ccc(-c2nnn(CC(=O)N3CCN(c4ccccc4)CC3)n2)o1 returned FXIa mix inh 7, DAT uptake mod 0.018, D1 allo mod 0.36, M1 antagonist -4.2*, FXIIa mix inh 6, M1 ag -0.2, M1 antag conf 641 and mGluR4 antag 237.
Screening C=C1C(=O)[C@@]23[C@H](O)C[C@@H]4C(C)(C)CC[C@H](O)[C@@]4(C)[C@@H]2CC[C@@H]1[C@H]3O returned DAT uptake mod -0.69.
`CC(C)=CC/C=C1\CCC(C(=O)O)C(C(=O)O)C1` (configuration not stated) gave FXIa mix inh 25, DAT uptake mod -0.82, D1 allo mod -1.1, M1 antagonist -14*, FXIIa mix inh -8, M1 ag -0.14, M1 antag conf 671 and mGluR4 antag 227.
`CC(C(=O)NC1CCCC1)N(C(=O)CS(=O)CC(=O)Nc1ccc(F)cc1)c1ccc2c(c1)OCCO2` (configuration not stated) gave DAT uptake mod 0.2.
Screening CCn1c(=O)cc(SCC(=O)NCCN2CCN(Cc3ccccc3)CC2)c2ccccc21 returned FXIa mix inh 13, DAT uptake mod 0.36, D1 allo mod 0.85, M1 antagonist -3.5*, FXIIa mix inh 3, M1 ag 1.3, M1 antag conf 499 and mGluR4 antag 224.
`O=C1CN(C(=O)CN2CCCC2)C(c2ccccc2)c2cc(Br)ccc2N1` (configuration not stated) gave FXIa mix inh -11, DAT uptake mod -1.9, D1 allo mod -0.68, M1 antagonist -2.8*, FXIIa mix inh 1, M1 ag -0.25, M1 antag conf 473 and mGluR4 antag 305.
`Nc1ccc2nc3n(c(=O)c2c1)CCC3` gave FXIa mix inh -3, DAT uptake mod -0.19, D1 allo mod 1.1, M1 antagonist 0.031, FXIIa mix inh 6 and M1 ag 0.48.
O=C(O)CN=C1NC2(CCCCC2)Cc2ccccc21 was read as DAT uptake mod -1.7.
For COc1ccc(-c2[nH]c(-c3ccccc3)nc2SCC(=O)NCc2ccco2)cc1OC the results were DAT uptake mod 0.027.
For Cc1cc(C(=O)N(C)Cc2ccc(Br)cc2)no1 the results were FXIa mix inh 2, DAT uptake mod -0.29, D1 allo mod 0.022, M1 antagonist -7.8*, FXIIa mix inh 5, M1 ag -0.014, M1 antag conf 647 and mGluR4 antag 241.
O=C(Nc1ncc(Cc2ccccc2)s1)c1cccs1 was read as FXIa mix inh -3, DAT uptake mod -0.018, D1 allo mod -1.3, M1 antagonist 0.9, FXIIa mix inh -1 and M1 ag 0.54.
For CCCc1cc(Nc2c(C)n(C)n(-c3ccccc3)c2=O)n2c(nc3ccccc32)c1C#N the results were DAT uptake mod 0.75, M1 antagonist -2.4*, M1 ag 0.29, M1 antag conf 482 and mGluR4 antag 237.
For CCOc1ccc(Cn2nnc(C(=O)NCc3ccc(OC)cc3)c2N)cc1 the results were FXIa mix inh 13, DAT uptake mod -0.29, D1 allo mod 0.27, M1 antagonist -1.6*, FXIIa mix inh 2, M1 ag 0.35, M1 antag conf 620 and mGluR4 antag 228.
COC(=O)[C@H](C)NC(=O)Nc1cc(OC)ccc1OC was read as FXIa mix inh 2, DAT uptake mod -0.87, D1 allo mod 3.6, M1 antagonist -1.4*, FXIIa mix inh 11, M1 ag 0.68, M1 antag conf 614 and mGluR4 antag 241.
`CC(=O)Oc1cc2oc(=O)cc(C)c2cc1OC(C)=O` gave FXIa mix inh -17, DAT uptake mod -0.56, D1 allo mod -0.074, M1 antagonist 0.3, FXIIa mix inh 7 and M1 ag -0.036.
`CN1C(=O)CC(Sc2ncccc2C(=O)O)C1=O` (configuration not stated) gave DAT uptake mod -0.31.
Screening CCOC(=O)c1cc(C)n(-c2c(C)n(C)n(-c3ccccc3)c2=O)c1C returned FXIa mix inh 13, DAT uptake mod 0.14, D1 allo mod -0.28, M1 antagonist -4.5*, FXIIa mix inh -2, M1 ag -0.0049, M1 antag conf 430* and mGluR4 antag 220.
COc1ccc(N2CCN(C(=O)CSc3nnc(-c4cccnc4)n3-c3ccc(F)cc3)CC2)cc1 was read as DAT uptake mod 0.87.
For C=C(C)C(=O)Nc1cccc(C2=NOC3(C2)C[C@H](C(N)=O)N(C(=O)CC)C3)c1 (some centres not stated) the results were DAT uptake mod -0.011.
